# Measured values as given in the supplement of paper PMC8728848.
# Only a selection was taken, and the strongest signals are over-represented in it overall.
# B1: Aap brpt (Staphylococcus epidermidis) (protein)
# chain: VDGDPITSTEEIPFDKKREFDPNLAPGTEKVVQKGEPGTKTITTPTTKNPLTGEKVGEGEPTEKITKQPVDEIVHYGGEEIKTGHKDEFDPNAPKGSQTTQPGKPGVKNPDTGEVVTPPVDDVTKYGPVDGDPITSTEEIPFDKKREFDPNLAPGTEKVVQKGEPGTKTITTPTTKNPLTGEKVGEGEPTEKITKQPVDEIVHYGGEEIKPGHKDEFDPNAPKGSQEDVPGKPGVKNPDTGEVVTPPVDDVTKYGPVDGDSITSTEEIPFDKKREFDPNLAPGTEKVVQKGEPGTKTITTPTTKNPLTGEKVGEGEPTEKITKQPVDEIVHYGGEQIPQGHKDEFDPNAPVDSKTEVPGKPGVKNPDTGEVVTPPVDDVTKYGPVDGDSITSTEEIPFDKKREFDPNLAPGTEKVVQKGEPGTKTITTPTTKNPLTGEKVGEGKSTEKVTKQPVDEIVEYGPTK
# What was measured:
# Assay in all cases: glycan array binding signal (z-score within array); higher = stronger binding
# Conditions in all cases: glycan notation: IUPAC condensed, linker removed
# Fuc(a1-2)Gal(b1-3)GalNAc = target: Fuc(a1-2)Gal(b1-3)GalNAc
# Outline: (§1)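 The binding signal is a Z-score computed within each array. Data were drawn from 3228 arrays in the Consortium for Functional Glycomics database, restricted to those with a known protein sequence. Scores were averaged over arrays of the same protein sequence at different concentrations or buffers, and over linkers, and negative values can be taken as non-binding.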
# [1] = target: Fuc(a1-2)Gal(b1-3)GalNAc(b1-4)[Neu5Ac(a2-3)]Gal(b1-4)Glc
# Outline: as §1
# [2] = target: Fuc(a1-2)Gal(b1-3)GlcNAc(b1-3)[Gal(b1-4)GlcNAc(b1-6)]Gal(b1-4)Glc
# Outline: as §1
# [3] = target: Fuc(a1-2)Gal(b1-4)[Fuc(a1-3)]GlcNAc(b1-3)Gal(b1-4)[Fuc(a1-3)]GlcNAc
# Outline: as §1
# [4] = target: Fuc(a1-2)[Gal(a1-3)]Gal(b1-4)Glc
# Outline: as §1
# [5] = target: Fuc(a1-2)[GalNAc(a1-3)]Gal(b1-4)GlcNAc(b1-2)Man(a1-3)[Fuc(a1-2)[GalNAc(a1-3)]Gal(b1-4)GlcNAc(b1-2)Man(a1-6)]Man(b1-4)GlcNAc(b1-4)[Fuc(a1-6)]GlcNAc
# Outline: as §1
# [6] = target: Fuc(a1-2)[GalNAc(a1-3)]Gal(b1-4)GlcNAc(b1-3)GalNAc
# Outline: as §1
# [7] = target: Fuc(a1-3)[Gal(b1-4)]Glc6S
# Outline: as §1
# [8] = target: Fuc(a1-3)[Gal3S(b1-4)]Glc
# Outline: as §1
# Gal(a1-3)Gal = target: Gal(a1-3)Gal
# Outline: as §1
# [9] = target: Gal(a1-3)[Gal(a1-4)]Gal(b1-4)GlcNAc
# Outline: as §1
# [10] = target: Gal(b1-3)GlcNAc(b1-3)Gal(b1-3)GlcNAc
# Outline: as §1
# [11] = target: Gal(b1-3)GlcNAc(b1-3)Gal(b1-4)GlcNAc(b1-2)Man(a1-3)[Gal(b1-3)GlcNAc(b1-3)Gal(b1-4)GlcNAc(b1-2)Man(a1-6)]Man(b1-4)GlcNAc(b1-4)GlcNAc
# Outline: as §1
# [12] = target: Gal(b1-3)GlcNAc(b1-3)Gal(b1-4)GlcNAc(b1-3)Gal(b1-4)GlcNAc(b1-2)[Gal(b1-3)GlcNAc(b1-3)Gal(b1-4)GlcNAc(b1-3)Gal(b1-4)GlcNAc(b1-6)]Man(a1-6)[Gal(b1-3)GlcNAc(b1-3)Gal(b1-4)GlcNAc(b1-3)Gal(b1-4)GlcNAc(b1-2)Man(a1-3)]Man(b1-4)GlcNAc(b1-4)[Fuc(a1-6)]GlcNAc
# Outline: as §1
# [13] = target: Gal(b1-3)[Neu5Ac(a2-6)]GalNAc
# Outline: as §1
# Gal(b1-4)GlcNAc(b1-2)Man = target: Gal(b1-4)GlcNAc(b1-2)Man
# Outline: as §1
# [14] = target: Gal(b1-4)GlcNAc(b1-2)Man(a1-6)Man(b1-4)GlcNAc(b1-4)GlcNAc
# Outline: as §1
# [15] = target: Gal(b1-4)GlcNAc(b1-2)[Gal(b1-4)GlcNAc(b1-4)]Man(a1-3)[Gal(b1-4)GlcNAc(b1-2)[Gal(b1-4)GlcNAc(b1-6)]Man(a1-6)]Man(b1-4)GlcNAc(b1-4)GlcNAc
# Outline: as §1
# [16] = target: Gal(b1-4)GlcNAc(b1-2)[Gal(b1-4)GlcNAc(b1-4)]Man(a1-3)[GlcNAc(b1-4)][Gal(b1-4)GlcNAc(b1-2)[Gal(b1-4)GlcNAc(b1-6)]Man(a1-6)]Man(b1-4)GlcNAc(b1-4)GlcNAc
# Outline: as §1
# [17] = target: Gal(b1-4)GlcNAc(b1-3)Gal(b1-3)GalNAc
# Outline: as §1
# [18] = target: Gal(b1-4)GlcNAc(b1-3)Gal(b1-4)GlcNAc(b1-2)Man(a1-3)[Gal(b1-4)GlcNAc(b1-3)Gal(b1-4)GlcNAc(b1-2)Man(a1-6)]Man(b1-4)GlcNAc(b1-4)GlcNAc
# Outline: as §1
# [19] = target: Gal(b1-4)GlcNAc(b1-3)Gal(b1-4)GlcNAc(b1-2)Man(a1-3)[Gal(b1-4)GlcNAc(b1-3)Gal(b1-4)GlcNAc(b1-2)Man(a1-6)]Man(b1-4)GlcNAc(b1-4)[Fuc(a1-6)]GlcNAc
# Outline: as §1
# [20] = target: Gal(b1-4)GlcNAc(b1-3)Gal(b1-4)GlcNAc(b1-3)Gal(b1-4)GlcNAc
# Outline: as §1
# [21] = target: Gal(b1-4)GlcNAc(b1-3)Gal(b1-4)GlcNAc(b1-3)Gal(b1-4)GlcNAc(b1-2)[Gal(b1-4)GlcNAc(b1-3)Gal(b1-4)GlcNAc(b1-3)Gal(b1-4)GlcNAc(b1-6)]Man(a1-6)[Gal(b1-4)GlcNAc(b1-3)Gal(b1-4)GlcNAc(b1-3)Gal(b1-4)GlcNAc(b1-2)Man(a1-3)]Man(b1-4)GlcNAc(b1-4)[Fuc(a1-6)]GlcNAc
# Outline: as §1
# [22] = target: Gal(b1-4)GlcNAc(b1-3)Gal(b1-4)GlcNAc(b1-3)Gal(b1-4)GlcNAc(b1-3)Gal(b1-4)GlcNAc(b1-2)Man(a1-3)[Gal(b1-4)GlcNAc(b1-3)Gal(b1-4)GlcNAc(b1-3)Gal(b1-4)GlcNAc(b1-3)Gal(b1-4)GlcNAc(b1-2)Man(a1-6)]Man(b1-4)GlcNAc(b1-4)GlcNAc
# Outline: as §1
# [23] = target: Gal(b1-4)GlcNAc(b1-6)[Gal(b1-4)GlcNAc(b1-3)]GalNAc
# Outline: as §1
# [24] = target: Gal3S(b1-4)[Fuc(a1-3)]Glc6S
# Outline: as §1
# [25] = target: GlcNAc(a1-4)Gal(b1-3)GlcNAc
# Outline: as §1
binder,measurement,setting,value
B1,glycan array binding signal (z-score),Fuc(a1-2)Gal(b1-3)GalNAc,-1
same,glycan array binding signal (z-score),[1],-0.026
same,glycan array binding signal (z-score),[2],0.337
same,glycan array binding signal (z-score),[3],-0.951
same,glycan array binding signal (z-score),[4],-0.658
same,glycan array binding signal (z-score),[5],0.323
same,glycan array binding signal (z-score),[6],-2.27
same,glycan array binding signal (z-score),[7],0.738
same,glycan array binding signal (z-score),[8],0.077
same,glycan array binding signal (z-score),Gal(a1-3)Gal,2.41
same,glycan array binding signal (z-score),[9],0.93
same,glycan array binding signal (z-score),[10],-0.56
same,glycan array binding signal (z-score),[11],-0.969
same,glycan array binding signal (z-score),[12],-0.027
same,glycan array binding signal (z-score),[13],0.106
same,glycan array binding signal (z-score),Gal(b1-4)GlcNAc(b1-2)Man,-0.301
same,glycan array binding signal (z-score),[14],-0.494
same,glycan array binding signal (z-score),[15],0.481
same,glycan array binding signal (z-score),[16],-0.768
same,glycan array binding signal (z-score),[17],-0.487
same,glycan array binding signal (z-score),[18],3.34
same,glycan array binding signal (z-score),[19],0.377
same,glycan array binding signal (z-score),[20],0.054
same,glycan array binding signal (z-score),[21],2.44
same,glycan array binding signal (z-score),[22],-0.738
same,glycan array binding signal (z-score),[23],-0.18
same,glycan array binding signal (z-score),[24],2.61
same,glycan array binding signal (z-score),[25],-0.124
